# Compound activity: PubChem, several laboratories
# Hits are enriched below; roughly 3.7% of the tested compounds scored in any of these assays.
# Mtb FBA inh: inhibitors of M. tuberculosis fructose-bisphosphate aldolase; hit rate 2.3% among 360,000; P9WQA3; AID 588726; purified M. tuberculosis FBA, fluorescence read-out; inhibition, % at 1 µM;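 note: 0% = vehicle and 100% = reference inhibitor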
# Rv3671c protease: inhibitors of M. tuberculosis serine protease Rv3671c; hit rate 0.048% among 320,000; P9WHR9; inhibition, % at 5.96 µM; in the data active = inhibition above about 38%;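 note: extracellular domain of Rv3671c used as enzyme; 0% = enzyme with DMSO and 100% = no enzyme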
# Target sequence (P9WHR9 whole entry, looked up, the tested form may be a part): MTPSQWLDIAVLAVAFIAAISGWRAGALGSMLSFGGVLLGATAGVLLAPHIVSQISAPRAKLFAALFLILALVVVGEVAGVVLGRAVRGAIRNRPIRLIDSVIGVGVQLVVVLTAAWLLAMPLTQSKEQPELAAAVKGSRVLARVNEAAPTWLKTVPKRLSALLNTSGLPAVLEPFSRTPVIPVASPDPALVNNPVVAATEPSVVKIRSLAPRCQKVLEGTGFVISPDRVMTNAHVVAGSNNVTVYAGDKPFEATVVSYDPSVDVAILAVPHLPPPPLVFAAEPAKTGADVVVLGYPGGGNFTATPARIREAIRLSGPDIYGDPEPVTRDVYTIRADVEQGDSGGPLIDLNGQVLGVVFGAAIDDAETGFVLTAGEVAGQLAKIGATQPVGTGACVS
# Mtb UGM inh: inhibitors of M. tuberculosis UDP-galactopyranose mutase. inhibition, % at 10 µM. purified UGM, fluorescence polarization probe displacement. hit rate 0.06% among 320,000. P9WIQ1; in the data active = inhibition above about 10%, passing the limit was not always enough; inconclusive = no clear call, values can overlap the other calls
# GDH-TPI counter-1: inhibits GDH-TPI coupling enzymes, artifact for Mtb FBA screen; GDH-TPI coupled enzyme counterscreen, NADH absorbance; inhibition, % at 4.8 µM; hit rate 1.2% among 360,000; AID 588335; in the data active = inhibition above about 30%;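 note: 0% = DMSO wells and 100% = wells lacking the enzyme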
# Mtb bLac sens: beta-lactam sensitization of Mtb H37Rv. M. tuberculosis H37Rv growth with meropenem, percent inhibition. inhibition, % at 25 µM. hit rate 0.27% among 330,000. AID 434955; call rule not given here;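 note: growth measured after seven days incubation then overnight dye step; 0% = bacteria only wells and 100% = bacteria with antibiotic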
# FadD28 FP inh: M. tuberculosis FadD28 bisubstrate binding inhibition | hit rate 0.22% among 360,000 | FadD28 bisubstrate probe binding, fluorescence polarization | inhibition, % at 12.5 µM; in the data active = inhibition above about 8.5%, passing the limit was not always enough; inconclusive = no clear call, values can overlap the other calls
# Mtb FBA confirm: confirmation of M. tuberculosis fructose-bisphosphate aldolase inhibitors | inhibition, % at 1 µM | hit rate 78% among 5,600 | purified M. tuberculosis FBA, fluorescence read-out | shares compounds with Mtb FBA inh;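 note: 0% = vehicle wells and 100% = reference inhibitor wells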
# GDH-TPI counter-2: GDH-TPI inhibition counter-screen for FBA inhibitors. shares compounds with Mtb FBA inh. GDH-TPI coupled enzyme counterscreen, fluorescence. hit rate 81% among 5,600. inhibition, % at 1 µM; in the data active = inhibition above about 10%
# * = called active by the depositor; ? = inconclusive; nt = no result given; + = active, no number. Cut-off read from the data, not from the text of the source, unless noted: active = inhibition above about 27%; inactive = the rest.
SMILES,Mtb FBA inh,Rv3671c protease,Mtb UGM inh,GDH-TPI counter-1,Mtb bLac sens,FadD28 FP inh,Mtb FBA confirm,GDH-TPI counter-2
CCn1c(SCC(=O)NC2CCCCC2)nnc1-c1cccs1,5,-3,-2,6,8,-3,nt,nt
COc1ccc(-c2ccnc3cc(C(=O)O)nn23)cc1,36*,4,1,14,-2,-3,0,-6
Cc1ccc(-c2cc(C(=O)OCC(=O)Nc3cc(C)on3)c3ccccc3n2)c(C)c1,103*,13,1,9,-4,-7,58*,50*
COc1cc(NS(=O)(=O)c2ccc(NC(=O)c3cccs3)cc2)nc(OC)n1,75*,-12,4,1,6,-6,-1,-8
NC(=O)c1sc2nc(-c3cccs3)ccc2c1N,76*,-7,2,25,-3,1,62*,56*
COc1cccc(CN2CCC2(C)C(=O)NCCc2ccccn2)c1OC (stereo unspecified),0,nt,nt,4,nt,-3,nt,nt
Cc1cccc(C2=NN(c3ccccc3)[C@@H](C(=O)N3CCOC3=O)[C@@H]2c2ccc(F)cc2)c1,21,nt,nt,0,nt,1,nt,nt
CN(C)CCN(C)C1CN(Cc2ccc(F)cc2)S(=O)(=O)C1 (stereo unspecified),1,nt,nt,nt,nt,-2,nt,nt
c1cc(-c2cc3nc(NCC4CC4)ccn3n2)ccc1OCCN1CCOCC1,37*,nt,nt,-2,nt,-1,69*,72*
CCOC(=O)CNC(=O)CSc1nnc(-c2ccccc2)n1Cc1ccco1,98*,6,0,-6,-3,-3,50*,39*
COCc1cc(CN(C)C(=O)c2oc3c(F)cccc3c2C)[nH]n1,3,-13,0,-5,-5,1,nt,nt
COc1ccc(-c2cc(C(F)F)n3ncc(C(=O)N4CCc5ccccc5C4)c3n2)cc1,30*,-11,-3,8,46,-5,83*,76*
Cc1cc(OCc2cc(C(=O)N3CCCCCC3)no2)cc(C)c1Cl,2,-11,2,1,10,-1,nt,nt
CCCN1C(C)C(C(=O)OCC)=CN(Cc2ccc(Br)cc2)S1(=O)=O (stereo unspecified),0,nt,nt,-9,nt,-4,nt,nt
O=C(Oc1ccc2ccc(=O)oc2c1)c1cccs1,66*,12,2,6,47,4,7,-5
COc1ccc(S(=O)(=O)N2CCOC2CNC(=O)C(=O)NCCCN2CCCC2=O)cc1OC (stereo unspecified),1,nt,nt,15,nt,-1,nt,nt
Cc1cc2nc(NC(=O)C3(C)CCN3C(=O)C(C)C)[nH]c2cc1C (stereo unspecified),3,nt,nt,7,nt,0,nt,nt
O=C(Nc1ccc([N+](=O)[O-])cn1)c1ccc(Br)o1,95*,-2,0,27,4,-1,0,-4
O=C(NC1CCCCC1)NS(=O)(=O)c1ccc2c(c1)CCC2,-2,nt,nt,10,nt,-2,nt,nt
COC(=O)NC1CC2C=CC1C1C=CC21 (stereo unspecified),0,nt,nt,2,nt,-3,nt,nt
CCN(CC)CC(=O)Nc1cc(N(C)C)nc2ccccc12,36*,1,-2,38*,-10,-2,30*,26*
COCCCNC(=O)Cc1c(C)c2c(cc(C)c3c(C(C)(C)C)coc32)oc1=O,36*,3,-2,7,86,-3,62*,54*
O=C(Nc1cc(C(F)(F)F)ccc1N1CCOCC1)C1=NN(c2ccccc2)C(=O)CC1,3,1,1,-3,?,-5,nt,nt
Cc1cc(OCC(=O)N2CCN(c3cccc(Cl)c3)CC2)c2c(C)c(C)c(=O)oc2c1,2,-4,2,7,7,-5,nt,nt
O=C(NC12CC3CC(CC(C3)C1)C2)c1ccc(=O)oc1,-2,3,0,19,-4,0,nt,nt
SMILES,Mtb FBA inh,Rv3671c protease,Mtb UGM inh,GDH-TPI counter-1,Mtb bLac sens,FadD28 FP inh,Mtb FBA confirm,GDH-TPI counter-2
CC(C)c1cccc(-c2csc(C(O)c3ccco3)n2)c1 (stereo unspecified),3,nt,nt,8,nt,-2,nt,nt
COc1ccc(Cl)cc1NC(=O)c1cccc([N+](=O)[O-])c1O,-2,nt,nt,-13,nt,-3,nt,nt
O=[N+]([O-])c1ccc(C=NN2CCCCCC2)cc1,-5,nt,nt,1,nt,-2,nt,nt
C/C=C(/C)C(=O)OC1c2c(ccc3ccc(=O)oc23)OC(C)(C)C1OC(=O)/C(C)=C\C (stereo unspecified),12,-19,3,16,3,-2,nt,nt
CCOc1ccc2[nH]c(C)c(CN3CCN(CC)CC3)c(=O)c2c1,6,-5,0,13,-10,-2,nt,nt
O=C(COC(=O)c1c(Cl)cccc1Cl)NCC1CCCO1 (stereo unspecified),2,-9,1,4,-4,0,nt,nt
COc1ccc(C(C)(O)c2nc(-c3ccc(N(C)C)cc3)cs2)cc1 (stereo unspecified),3,nt,nt,14,nt,1,nt,nt
COc1ccccc1-c1oc2ccccc2c1C#CC(C)(C)O,55*,-2,1,14,?,-9,+,+
NC(=O)C1CCN(C(=O)COc2ccc3ccc(=O)oc3c2)CC1,30*,-4,1,15,-12,0,2,-3
CC(=O)Nc1ccc(S(=O)(=O)Nc2cccc(-c3cn4cccnc4n3)c2)cc1,64*,-6,3,18,-4,-8,-3,-9
c1ccc(-c2nc(NCC3CC3)nc3ccsc23)cc1,42*,nt,nt,1,nt,-4,138*,97*
CC(Sc1n[nH]c(-c2cccs2)n1)C(=O)Nc1ccc(C(N)=O)cc1 (stereo unspecified),-2,-6,0,-2,-3,nt,nt,nt
COc1ccccc1C1C2=C(CCCC2=O)N(CC(=O)O)C2=C1C(=O)CCC2,40*,3,4,5,8,-1,-2,-2
Nc1ccccc1NC(=O)c1ccccc1N,61*,1,-1,7,-3,-3,101*,87*
CCOC(=O)C1=CCN(S(=O)(=O)c2ccc(Br)cc2)C1c1ccc(C)cc1 (stereo unspecified),1,nt,nt,nt,nt,-3,nt,nt
Cc1nn(-c2ccc(F)cc2)c2sc(C(=O)OC3CCOC3=O)cc12 (stereo unspecified),86*,-8,0,8,4,-1,74*,59*
COc1cccc(NC(=O)C2(C)CCN2C(=O)Cc2ccc(C(C)C)cc2)c1 (stereo unspecified),-4,nt,nt,9,nt,-4,nt,nt
